# Compound activity from PubChem.
# Only some compounds are listed: those with a hit (about 3% of all), similar ones and a draw of the others.
# CRE-bla Fsk = alters forskolin-stimulated CRE reporter signaling in CHO cells. CHO CRE-bla reporter (cAMP response element driving beta-lactamase), forskolin EC10, beta-lactamase ratio. Potency, µM (titrated, usually from 38.2 µM), for inactives: top-dose activity change, negative = inhibition, usual class: activators. 71,000 tested, 2.5% active; active means well fitted activation curve with a large enough effect in the signal ratio, with a control signal flat, not every such curve was filed as active; inconclusive means small, poorly fitted or top-dose-only effect, or effect the other way, or a change in a side signal; the % refers to the signal ratio; further: % of control where 0% means no effect
#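 AC50 values, positive or negative, reflect shifts in EC10 NKH 477-induced CRE-bla reporter activity in CHO cells. Incubation lasted 3 h at 37 °C before CCF4 substrate (2 h, room temperature) and ratiometric 460/530 nm reading.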
# IkB sig inh = IkB pathway inhibition in ABC-DLBCL cells; ABC-DLBCL IkBa-CBG/CBR dual luciferase ratio, 4 h; response scale: scaled: untreated 0%, proteasome inhibitor 100%; Potency, µM (titrated, usually from 57.1 µM), for the others: top-dose IkBa stabilization activation; 110,000 tested, 0.04% active; active means well fitted curve in the direction sought with a large enough effect in the signal ratio, not every such curve was filed as active; inconclusive means small, poorly fitted or top-dose-only effect, or a change in a side signal; the % refers to the signal ratio;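 further: the direction sought is a rising ratio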
#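 Luminescence ratio of IκBα-fused green versus native red beetle luciferase in OCI-Ly3 cells, 4 h post-doxycycline with compound; red signal alone, scaled from basal (0%) to zero light (-100%), flagged nonspecific or cytotoxic effects.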
# p53ts 32C kill = kills p53ts cells at the permissive temperature. H1299-p53A138V at 32C, ATP luminescence viability, 24 h. Potency, µM (series often up to 46.1 µM), inactives show at the highest dose activity change, negative = cytotoxicity, most hits filed as cytotoxic. 130,000 tested, 0.93% active. AID 924;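 further: 0% = DMSO and -100% = full killing by reference compound; nearly all actives have a fitted effect of over 55% in size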
#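 Viability by ATPlite luminescence after 24 h compound treatment (up to 46 uM) at the permissive 32C. Cells are H1299 carrying p53 A138V. Scale runs from DMSO basal to 100 uM tamoxifen as full kill; AC50 from Hill fits.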
# p53ts 39C tox = cytotoxicity in p53ts cells at nonpermissive temperature | 130,000 tested, 1.5% active | H1299-p53A138V viability at 39C, ATP luminescence, 24 h | Potency, µM (titrated, usually from 46.1 µM), without a hit: top-dose activity change, negative = cell killing, hits mostly cytotoxic; further: on the % scale 0 is the no-effect control and ±100 the full control effect; nearly all actives have a fitted effect of over 55% in size
# Imprint erasure = induces erasure of genomic imprints in mouse ES cells. mouse ES Peg3-LacZ reporter, beta-gal luminescence, 40 h. Potency, µM (titrated, usually from 60.7 µM), for inactives: top-dose activity change, positive = activation, actives largely listed as activators. 110,000 tested, 0.02% active. AID 1948
#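 Readout: BetaGlo luminescence (5 min, room temp) for LacZ from the normally silent maternal Peg3 allele in female Peg3LacZ-Neo ES cells. Cells 300/well, 40 h, 37C, 5% CO2. Data normalized per plate to negative controls.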
# The depositor's hits bear a star; ? = inconclusive; nt = no result shown; [ ] = another dose, or the depositor's remark. Unless noted, the call rests on the fitted dose curve; in most records, active means well fitted curve in the direction sought with a large enough effect; inconclusive means small, poorly fitted or top-dose-only effect, or another doubt; inactive means no such curve, though single readings can be large; an effect the other way counts as inactive or inconclusive. Potency means the concentration at half of the fitted maximal effect.
SMILES,CRE-bla Fsk,IkB sig inh,p53ts 32C kill,p53ts 39C tox,Imprint erasure
CCCOc1ccccc1C(=O)N1CCCCC1CCN1CCCCC1 (centres undefined),nt,1.2%,-2.9%,22.4µM*,-10.0%[10.9 µM]
O=C(Nc1nc2n(n1)C(c1ccc(F)cc1)C=C(c1ccc(Cl)cc1)N2)c1ccc([N+](=O)[O-])cc1 (centres undefined),nt,-0.6%,?,-9.8%,-5.2%[10.9 µM]
Cc1ccc(C(C)C)c(OCC(=O)Nc2cccc(-c3nc4ncccc4o3)c2)c1,nt,?,?,15.8µM*,-7.8%[10.9 µM]
CCN1C(=O)c2cccc3c(S(=O)(=O)Nc4nc(C)cs4)ccc1c23,15.8µM*,?,9.4%,-5.4%,-6.6%
COc1ccc(Cc2nc(-c3cccs3)no2)cc1OC,3.98µM*,4.8%,-6.3%,-5.6%,-16.7%
CS(=O)(=O)Nc1cccc(-c2nc(Nc3ccccc3)c3ccccc3n2)c1,?,-3.8%[11.4 µM],?,-22.2%,-15.8%
Cc1ccc(Nc2nc(C(N)=O)c(NC(=O)c3ccccc3Br)s2)cc1,nt,-2.0%,-8.4%,-18.7%,?
CCOC(=O)c1[nH]c2ccc(OC)cc2c1NC(=O)CN1CCC2(CC1)OCCO2,10µM*,-1.1%,4.6%,-1.9%,-11.4%
Clc1ccc(OCc2nnc3n2N=C(c2ccc4c(c2)OCCO4)CS3)c(Cl)c1,12.6µM*,2.3%,-13.9%,-24.9%,-11.9%
COc1ccc(C(=O)Nc2nc(-c3nnn(-c4ccc(C(C)C)cc4)c3C)ns2)cc1,nt,1.0%,6.0%,-7.0%,11.6%[10.9 µM]
CC1(C)Cc2c(sc3nc(NCCN4CCOCC4)n4ncnc4c23)CO1,3.98µM*,-3.4%,-4.6%,1.2%,-5.7%
CCN(CC(=O)Nc1ccc2c(c1)OCCO2)CC(=O)Nc1cc(C)on1,-2.7%,-0.7%,-0.4%,-11.8%,-13.9%
Cc1ccc(Cl)cc1N1CCN(C(=O)c2ccc3c(c2)N(Cc2ccc(F)cc2)CCS3)CC1,nt,1.4%,11.5%,14.0%,-13.7%[10.9 µM]
CN(C)c1ccc(-c2nc(-n3ccnc3)c3ccccc3n2)cc1,?,-0.5%[11.4 µM],10µM*,12.6µM*,-79.4%
Cc1cc([N+](=O)[O-])ccc1NC(=O)/C=C/c1cccs1,nt,nt,nt,-20.4%,nt
Oc1c(CN2CCc3ccccc3C2)cc(Cl)c2cccnc12,2.6%,?,12.6µM*,3.98µM*,-31.0%
CCCCCCn1c(SCCC)nc2c1c(=O)[nH]c(=O)n2C,16.1%,0.0%,-3.1%,-0.7%,0.7%
CCOc1ccc(/C=C/c2nc(C#N)c(N3CCCCC3)o2)cc1,nt,-1.1%,11.7%,-26.3%,21.6%[10.9 µM]
CC(=O)c1ccc(NC(=O)C2=CC(c3ccc(C)cc3)=NS(=O)(=O)N2C)cc1,nt,6.5%,20.0%,?,2.6%[10.9 µM]
CCCc1oc2ccc(NS(=O)(=O)c3ccc(OCC)cc3)cc2c1C(=O)OCC,nt,?,?,20µM*,-17.2%[10.9 µM]
C[C@H]1[C@H](C)CC[C@@]2(C(=O)O)CC[C@]3(C)C(=CC[C@@H]4[C@@]5(C)CC[C@H](O)C(C)(C)[C@@H]5CC[C@@]43C)[C@@H]12,?,0.4%[11.4 µM],nt,nt,nt
CCCCN(C)CC(O)Cn1cc(/C=C/C(=O)c2ccc(OCC)cc2)c2ccccc21 (centres undefined),nt,?,15.8µM*,5.01µM*,-2.2%[10.9 µM]
O=C(Nc1cc(Cl)cc(Cl)c1)c1ccc(F)c(S(=O)(=O)NC2CCCC2)c1,nt,-2.7%,?,12.6µM*,-15.5%[10.9 µM]
CCc1nnc2c(N3CCN(c4cccc(C(F)(F)F)c4)CC3)nc3ccccc3n12,nt,?,-4.0%,-16.9%,-3.9%[10.9 µM]
C#C[C@@]1(O)CC[C@H]2[C@H]3CCC4=Cc5oncc5C[C@]4(C)[C@@H]3CC[C@@]21C,17.5%,16.9%,nt,nt,nt
SMILES,CRE-bla Fsk,IkB sig inh,p53ts 32C kill,p53ts 39C tox,Imprint erasure
COc1cc(OC)cc(-c2nnc(Nc3nc4c(F)cccc4s3)o2)c1,9.5%,13.6%,4.6%,-22.7%,7.4%
CCCCn1c(NCCC)nc2c1c(=O)[nH]c(=O)n2C,2.51µM*,0.3%,8.7%,-2.3%,-6.0%
O=C(Cc1cc(=O)[nH]c(=O)[nH]1)N1CCC(Cc2ccccc2)CC1,?,1.3%,10µM*,?,-15.2%
COc1ccc2[nH]c(=O)c(CN(C3CCCCC3)C(c3nnnn3Cc3ccco3)C(C)C)cc2c1 (centres undefined),21.9%,7.94µM*,20.3%,?,nt
CCc1ccc(C(=O)c2cn(CC(=O)Nc3ccc(OC)c(Cl)c3)c3nc(C)ccc3c2=O)cc1,nt,3.7%,-1.6%,?,-1.7%[10.9 µM]
CCCS(=O)(=O)c1ncc(Cl)c(C(=O)N(Cc2ccccc2)Cc2ccco2)n1,nt,?,?,3.16µM*,-37.7%[10.9 µM]
COc1ccc(NC(=O)Cn2c(=O)n(C(C)C)c(=O)c3oc4ccccc4c32)cc1Cl,nt,?,4.0%,7.4%,-16.4%[10.9 µM]
CSc1cccc(NC(=O)c2ccc3c(c2)CCCN3S(C)(=O)=O)c1,nt,?,12.6µM*,?,-4.3%[10.9 µM]
O=C(N/N=C/c1c[nH]c2ccccc12)c1cc(-c2ccc3ccccc3c2)n[nH]1,nt,nt,?,15.8µM*,nt
Cc1cnc(CNc2nc(-c3cccc(NS(C)(=O)=O)c3)nc3ccccc23)cn1,12.6µM*,-6.3%[11.4 µM],4.9%,4.6%,-11.1%
CC1=CC(C)(C)Nc2ccc(OC(=O)c3ccco3)cc21,?,?,?,?,-32.9%
COc1ccc(NC(=O)CCc2c(C)nn(-c3ccc(N4CCCCC4)nn3)c2C)cc1Cl,nt,3.1%,15.8µM*,10µM*,-29.0%[10.9 µM]
CN(C)c1ncc2nc(-c3ccccc3)c(=O)n(C3CC3)c2n1,?,-1.2%[11.4 µM],-11.4%,-14.1%,nt
Cc1ccccc1NCc1nc2ccccc2n1CCOc1ccccc1,nt,?,5.1%,-20.9%,-21.1%[10.9 µM]
CC(C)(CO)Cc1cc(C(C)(C)C)c(O)c(C(C)(C)C)c1,?,?,20µM*,31.6µM*,-12.9%
CCOc1ccc(NC(=O)CC2C(=O)N(c3cccc(C)c3)C(=O)N2Cc2cccs2)cc1 (centres undefined),nt,?,-3.1%,-9.9%,9.3%[10.9 µM]
CCOC(=O)c1ccc(NC(=O)c2nc(SC(C)C)ncc2Cl)cc1,nt,?,-5.1%,-0.6%,-8.5%[10.9 µM]
Cn1c(=O)[nH]c(=O)c2c1nc(N1CCCC1)n2CCCSc1nc2ccccc2o1,?,0.6%,-5.9%,-1.5%,-8.1%
CCOc1ccc(/C=C/c2nc3ccccc3n2S(=O)(=O)c2cccc(Cl)c2)cc1,nt,?,12.6µM*,10µM*,23.3%[10.9 µM]
COc1ccc(Nc2c3c(nc4ccc(NC(=O)c5cc(Cl)ccc5OC)cc24)CCCC3)cc1OC,nt,?,5.62µM*,5.01µM*,-36.7%[10.9 µM]
O=C(N/N=C1\CCc2ccccc21)c1ccccc1O,nt,nt,nt,4.47µM*,nt
COc1cc(OC)cc(C(=O)Nc2ccc3nc4c(c(Nc5ccc(OC)c(OC)c5)c3c2)CCCC4)c1,nt,-3.9%,?,?,?
COc1cc(-c2noc(CCC(=O)Nc3cc(C)ccc3C)n2)cc(OC)c1OC,nt,?,-2.0%,3.8%,23.7%[10.9 µM]
Cc1ccc2[nH]c(CSc3nnc(NC(=O)COc4ccccc4C)s3)cc(=O)c2c1,nt,-0.9%,-1.1%,3.0%,?
C=Cc1c(C)/c2[n-]/c1=C\c1[n-]c(c(CC)c1C)/C=c1\[n-]c3c(c1C)C(=O)C(C(=O)[O-])C=3c1[n-]c(c(C)c1CCC(=O)[O-])\C=2.[Cu].[Na+].[Na+] (centres undefined),nt,nt,-17.6%,-4.5%,-16.1%
O=C(N/N=C/c1ccc(O)cc1O)c1cc(-c2ccccc2)n[nH]1,nt,nt,-15.9%,10µM*,nt
